According to PubChem BioAssay (EPA / NIEHS):
Activity calls are given as the source filed them. Rule for the calls: active = hit-call score of the fitted dose curve at least 0.9, where 1 is the maximum; inactive = score below 0.9.

How the values were obtained:
[1] = BSK_3C_Vis: BioMAP Diversity Plus: 3C Assay for Morphology Visualization (AID 2283025); settings: primary human endothelial cells (HUVEC);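 note: fitted both ways so gain or loss versus DMSO counts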;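 for AC50: light microscopy image of cell morphology used as background control; cells imaged 24 h after dosing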
In short: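 Endothelial cells from human umbilical vein were treated with test chemicals for 24 h and inspected by light microscopy for changes in cell conformation.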

[2] = BSK_4H_SRB: Viability Assessment in the BioMAP Diversity Plus: 4H Assay (AID 2283027); settings: primary human endothelial cells (HUVEC);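 note: cells exposed to compound for 24 h before staining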;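 for AC50: curves fitted both ways versus DMSO so AC50 may be loss or gain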
In short: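 Human umbilical vein endothelial cells were dosed with chemical and, after 24 h, fixed with 10% TCA, stained with 0.1% sulforhodamine B, and read at 560 nm to give total protein as a cytotoxicity measure. Bidirectional fitting relative to DMSO control.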

[3] = BSK_BE3C_SRB: Viability Assessment in the BioMAP Diversity Plus: BE3C Assay (AID 2283028); settings: primary human bronchial epithelial cells;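 for AC50: fitted both ways so AC50 may mark signal gain or loss versus DMSO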
In short: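 Overt cytotoxicity was assessed as total protein in confluent human primary bronchial epithelial cultures 24 h after chemical addition, using 0.1% sulforhodamine B staining read at 560 nm.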

[4] = read-out: Thrombomodulin, THBD (gene 7056); test: BSK_3C_Thrombomodulin: BioMAP Diversity Plus: 3C Assay for Thrombomodulin Biomarker Activity (AID 2283029); settings: primary human endothelial cells (HUVEC); actives raise or lower the signal
In short: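 Thrombomodulin ELISA, human primary HUVEC, 24 h post-dose; data fitted in both directions relative to DMSO.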

[5] = read-out: Urokinase-type plasminogen activator receptor (uPAR), PLAUR (gene 5329); test: BSK_4H_uPAR: BioMAP Diversity Plus: 4H Assay for Urokinase-type plasminogen activator receptor (uPAR) Biomarker Activity (AID 2283030); settings: primary human endothelial cells (HUVEC); actives raise or lower the signal
In short: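 Chemicals are dosed onto human vascular endothelial primary cells (umbilical vein). After 24 h, uPAR is read by ELISA. Gain or loss of signal is fitted relative to DMSO.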

[6] = read-out: Vascular endothelial growth factor receptor 2 (Homo sapiens) (UniProt P35968); test: BSK_4H_VEGFRII: BioMAP Diversity Plus: 4H Assay for Vascular endothelial growth factor receptor 2 (VEGFR2) Biomarker Activity (AID 2283031); settings: primary human endothelial cells (HUVEC); actives raise or lower the signal;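 for AC50: cell-surface VEGFR2 protein level quantified by ELISA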
In short: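 VEGFRII levels on human vascular endothelial primary cells were determined by ELISA at 24 hours post-dosing, with gain- or loss-of-signal fitted against DMSO controls.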

[7] = read-out: Human Leukocyte Antigen - DR isotype (HLADR), HLA-DRA (gene 3122); test: BSK_BE3C_HLADR: BioMAP Diversity Plus: BE3C Assay for Human Leukocyte Antigen - DR isotype (HLADR) Biomarker Activity (AID 2283032); settings: primary human bronchial epithelial cells; actives raise or lower the signal
In short: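 Signal came from an ELISA for HLA-DR in human bronchial epithelial primary cells harvested 24 h after treatment; gain- and loss-of-signal fitting used DMSO controls as reference.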

[8] = read-out: Vascular cell adhesion molecule 1 (VCAM1), VCAM1 (gene 7412); test: BSK_4H_VCAM1: BioMAP Diversity Plus: 4H Assay for Vascular cell adhesion molecule 1 (VCAM1) Biomarker Activity (AID 2283033); settings: primary human endothelial cells (HUVEC); actives raise or lower the signal
In short: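 Endpoint derived from bidirectional fitting against DMSO controls of VCAM-1 ELISA signal in umbilical vein endothelial cells sampled at 24 h following treatment.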

[9] = read-out: Interferon-gamma inducible Protein 10 (IP10), CXCL10 (gene 3627); test: BSK_BE3C_IP10: BioMAP Diversity Plus: BE3C Assay for Interferon-gamma inducible Protein 10 (IP10) Biomarker Activity (AID 2283034); settings: primary human bronchial epithelial cells; actives raise or lower the signal
In short: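 Using primary human bronchial epithelial cultures, the assay captures IP-10 by ELISA one day (24 h) after exposure. Parallel SRB staining of total protein flags overt cytotoxicity. Fits run bidirectionally relative to DMSO.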

[10] = read-out: Monokine induced gamma interferon (MIG), CXCL9 (gene 4283); test: BSK_BE3C_MIG: BioMAP Diversity Plus: BE3C Assay for Monokine induced gamma interferon (MIG) Biomarker Activity (AID 2283035); settings: primary human bronchial epithelial cells; actives raise or lower the signal
In short: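 ELISA read-out of MIG in human lung bronchial epithelial primary cultures, 24 h post-dosing. Bidirectional curve fit vs DMSO baseline.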

[11] = read-out: Transforming growth factor beta 1 (TGFb1), TGFB1 (gene 7040); test: BSK_BE3C_TGFb1: BioMAP Diversity Plus: BE3C Assay for Transforming growth factor beta 1 (TGFb1) Biomarker Activity (AID 2283036); settings: primary human bronchial epithelial cells; actives raise or lower the signal
In short: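 In this human primary bronchial epithelial system, an ELISA quantified TGF-b1 one day after dosing. Endpoint changes in either direction were fitted relative to DMSO.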

[12] = read-out: Plasminogen activator inhibitor-1 (PAI1), SERPINE1 (gene 5054); test: BSK_BE3C_PAI1: BioMAP Diversity Plus: BE3C Assay for Plasminogen activator inhibitor-1 (PAI1) Biomarker Activity (AID 2283037); settings: primary human bronchial epithelial cells; actives raise or lower the signal
In short: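 PAI-1 biomarker levels in treated human bronchial epithelial cells are determined by ELISA at 24 h. Both increases and decreases relative to DMSO are fitted.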

[13] = read-out: urokinase plasminogen activator (uPA), PLAU (gene 5328); test: BSK_BE3C_uPA: BioMAP Diversity Plus: BE3C Assay for urokinase plasminogen activator (uPA) Biomarker Activity (AID 2283038); settings: primary human bronchial epithelial cells; actives raise or lower the signal
In short: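 Measured by ELISA: uPA from human primary bronchial epithelial cells 24 h after chemical treatment. Values derive from bidirectional curve fitting with DMSO serving as negative control. Total protein by SRB staining in parallel wells flagged overt cytotoxicity.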

[14] = read-out: Urokinase-type plasminogen activator receptor (uPAR), PLAUR (gene 5329); test: BSK_BE3C_uPAR: BioMAP Diversity Plus: BE3C Assay for Urokinase-type plasminogen activator receptor (uPAR) Biomarker Activity (AID 2283039); settings: primary human bronchial epithelial cells; actives raise or lower the signal
In short: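 A uPAR ELISA serves as the readout, taken 24 h after treating primary human bronchial epithelial cells. Responses in either direction are fitted against DMSO, which defines baseline activity.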

[15] = read-out: Interleukin-6 (IL6), IL6 (gene 3569); test: BSK_CASM3C_IL6: BioMAP Diversity Plus: CASM3C Assay for Interleukin-6 (IL6) Biomarker Activity for (AID 2283040); settings: primary human coronary artery smooth muscle cells; actives raise or lower the signal
[16] = read-out: Tissue plasminogen activator (tPA), PLAT (gene 5327); test: BSK_BE3C_tPA: BioMAP Diversity Plus: BE3C Assay for Tissue plasminogen activator (tPA) Biomarker Activity (AID 2283041); settings: primary human bronchial epithelial cells; actives raise or lower the signal
In short: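 Bidirectional curve fitting relative to DMSO defined activity, with tPA detected by ELISA in chemically treated human bronchial epithelial primary cells at 24 hours.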

[17] = read-out: Interleukin-8 (IL8), CXCL8 (gene 3576); test: BSK_CASM3C_IL8: BioMAP Diversity Plus: CASM3C Assay for Interleukin-8 (IL8) Biomarker Activity (AID 2283042); settings: primary human coronary artery smooth muscle cells; actives raise or lower the signal;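 note: IL-8 protein level quantified by ELISA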
[18] = read-out: Human Leukocyte Antigen - DR isotype (HLADR), HLA-DRA (gene 3122); test: BSK_CASM3C_HLADR: BioMAP Diversity Plus: CASM3C Assay for Human Leukocyte Antigen - DR isotype (HLADR) Biomarker Activity (AID 2283043); settings: primary human coronary artery smooth muscle cells; actives raise or lower the signal;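 note: cell-surface HLA-DR protein level quantified by ELISA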
[19] = read-out: Macrophage colony-stimulating factor (MCSF), CSF1 (gene 1435); test: BSK_CASM3C_MCSF: BioMAP Diversity Plus: CASM3C Assay for Macrophage colony-stimulating factor (MCSF) Biomarker Activity (AID 2283044); settings: primary human coronary artery smooth muscle cells; actives raise or lower the signal;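 note: M-CSF protein amount quantified by ELISA after 24 h exposure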

Measured: AC50

Oc1c(Cl)cc(Cl)cc1Cl
inactive: all assays above

CCOP(=S)(OCC)SCS(=O)(=O)C(C)(C)C
inactive: all assays above

CC(C)=CC1C(C(=O)OCc2cccc(Oc3ccccc3)c2)C1(C)C (centres undefined)
active: [1] 37.6 µM | [16] 9.82 µM | [18] 20 µM
inactive: all other assays above

O=C1C=CC(=O)c2ccccc21
active: [1] 4.06 µM | [2] 2.55 µM | [3] 3.8 µM | [5] 1.99 µM | [6] 5.18 µM | [7] 3.32 µM | [8] 1.95 µM | [9] 2.01 µM | [10] 6.51 µM | [11] 2.26 µM | [12] 3.25 µM | [13] 4.36 µM | [14] 4.59 µM | [15] 9.25 µM | [16] 3.27 µM | [17] 20 µM | [18] 2.45 µM | [19] 5.16 µM
inactive: [4]

CCCCCCCCCCCCc1cccc(S(=O)(=O)O)c1
active: [3] 26.9 µM | [7] 17.6 µM | [9] 13 µM | [10] 30.1 µM | [11] 5.79 µM | [12] 23.7 µM | [13] 28.4 µM | [14] 29.1 µM | [16] 3.92 µM
inactive: all other assays above

CC(C=O)Cc1ccc2c(c1)OCO2 (centres undefined)
inactive: all assays above
